# Data taken from PubChem BioAssay (NCI).
# The panel holds about 83,000 compounds, 20% with a hit somewhere; the sample as a whole holds those more often.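 Testing used 96-well plates and a 48-hour single-concentration exposure. Example: -40 means 40% of the starting cells died.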 A number with no mark means an inactive call. Calls of active or inactive are those of the source. Rule for the calls: active = growth percent below 10; inactive = the rest.
# Assays:
# Assay in all cases: NCI-60 one-dose screen, 48 h (100 = growth as untreated, 0 = no growth, -100 = all killed)
# Settings in all cases: 10 µM unless noted
# [1] = test system: HCT-15 colon
# [2] = test system: HT29 colon
# [3] = test system: SNB-75 CNS
# [4] = test system: SNB-19 CNS
# [5] = test system: U251 CNS
# [6] = test system: PC-3 prostate
# [7] = test system: SK-MEL-5 melanoma
# [8] = test system: UACC-62 melanoma
# [9] = test system: LOX IMVI melanoma
# [10] = test system: SK-MEL-28 melanoma
SMILES,growth [1],growth [2],growth [3],growth [4],growth [5],growth [6],growth [7],growth [8],growth [9],growth [10]
NC1=Nc2cc(OCCCCN3Cc4ccccc4C3)c(OCC3CC3)cc2C12CCCC2,3.13% (active),2.03% (active),71.5%,76.9%,24.2%,44.1%,-91.5% (active),50.5%,-80.7% (active),-81.4% (active)
CC(C)(C)n1cc(-c2ccnc(NCCCNS(=O)(=O)c3ccc(C(F)(F)F)cc3)c2)c(-c2cccc(F)c2)n1,37.7%,16.5%,66.6%,86.5%,67.6%,71.9%,78.9%,89.4%,73.6%,96.9%
COc1ccc(C(=O)N2c3ccccc3Sc3ccccc32)c(C(F)(F)F)c1,18%,3.4% (active),29.3%,30.8%,19%,15.5%,5.29% (active),31.6%,16.7%,52%
O=C(CCCCCNC(=O)c1cc(=O)c(O)co1)Nc1ccccc1,91.5%,106%,82.7%,101%,89.9%,99.7%,101%,97.9%,92.7%,104%
N#Cc1ccc(O)c(C2=NCC(Cc3ccccc3)O2)c1 (stereo not given),21.2%,72.6%,70.6%,55.6%,23.8%,35.3%,35.5%,42%,32.6%,80.2%
NC(=O)c1cnc(Nc2cccc(N)c2)nc1NCCCNC(=O)C1CCC1,101%,92.9%,53.8%,82.8%,64.8%,72.4%,84.6%,70%,68.7%,92%
COc1ccc2nc(Cl)c(/C=C3\CC(c4ccccc4)=NN(c4ccccc4)C3=O)cc2c1,84.5%,82.5%,19.8%,20.3%,55.6%,66.1%,78.2%,71.8%,78.3%,85.8%
CCn1cc(CNc2ccc(C(=O)Nc3cc4cc(OC)c(OC)cc4c(C)n3)cc2)cn1,26.3%,56.6%,65.2%,84.1%,65.2%,15.3%,10.3%,33.5%,46.1%,70.5%
CCOC(=O)C#Cc1c(C(=O)OCC)nnn1Cc1ccc(C(F)(F)F)cc1,-16.9% (active),5.09% (active),62.3%,85.5%,93.7%,64.5%,95.2%,80%,-68.3% (active),89.7%
CN1CCN(CCOc2ccc(-c3cnc4c(-c5cccc(F)c5F)cnn4c3)cc2)CC1,-8.62% (active),-46.1% (active),115%,8.04% (active),-32.4% (active),90.5%,-32.4% (active),-36.1% (active),-95.8% (active),-18.7% (active)
Clc1ccc(-c2cc(-c3ccccc3)nc(NCCNc3ccnc4cc(Cl)ccc34)n2)cc1,-72.7% (active),-16.2% (active),75.7%,44.7%,-85.9% (active),16.3%,30.7%,69%,-76.7% (active),-62.1% (active)
O=C(NC1CC(F)C1)c1cc2cccnc2n1-c1ccc(Cl)c(Cl)c1 (stereo not given),96.6%,101%,89.1%,95.2%,93.9%,89.8%,98.9%,83.7%,89.6%,117%
CN1CCN(c2ccc(NC(=O)c3cncnc3Nc3ccc(OCc4cccc(F)c4)c(Cl)c3)cc2)CC1,-39.6% (active),-55.3% (active),68.3%,84.1%,47%,68.1%,87.8%,48%,29.7%,81.1%
